Legend:
[1] = system: CLZ3 (HCA2 human fibroblast dual HR-NHEJ reporter); assay: NHEJ repair efficiency (GFP+ cells) relative to control (log10 fold); higher = more non-homologous end joining; settings: 5 µM; doxycycline 0.5 ug/mL
[2] = system: CLZ3 (HCA2 human fibroblast dual HR-NHEJ reporter); assay: HR repair efficiency (tdTomato+ cells) relative to control (log10 fold); higher = more homologous recombination; settings: 5 µM; doxycycline 0.5 ug/mL
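For HR repair efficiency (tdTomato+ cells) relative to control in this document: compound given one day before doxycycline, which switches on I-SceI endonuclease expression to create double-strand breaks within the integrated reporter.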
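For NHEJ repair efficiency (GFP+ cells) relative to control in this document: compound given one day ahead of doxycycline, which switches on I-SceI endonuclease to cut the chromosomally integrated reporter and create DSBs.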

| SMILES | NHEJ repair efficiency (log10) [1] | HR repair efficiency (log10) [2] |
| --- | --- | --- |
| CCCCCCCCCCCCCCCC(=O)OC [Methyl Palmitate] | 0.0451 | 0.0601 |
| CC[C@H](/C=C/[C@@H](C)[C@H]1CC[C@H]2[C@@H]3CC=C4C[C@@H](O)CC[C@]4(C)[C@H]3CC[C@]12C)C(C)C [Stigmasterol] | -0.155 | -0.14 |
| C[C@@H]1CC[C@@]2(OC1)O[C@H]1C[C@H]3[C@@H]4CC=C5C[C@@H](O)C[C@@H](O)[C@]5(C)[C@H]4CC[C@]3(C)[C@H]1[C@@H]2C [Ruscogenin] | -0.0127 | 0.181 |
| Oc1ccc(/C=C/c2cc(O)cc(O)c2)cc1 [Resveratrol] | -0.0132 | 0.0336 |
| CC1(C)[C@@H](O)CC[C@]2(C)[C@H]3CC=C4[C@@H]5C[C@@]6(C)C[C@H](OC6=O)[C@]5(C)CC[C@@]4(C)[C@]3(C)CC[C@@H]12 [Wilforlide A] | -0.137 | 0.00171 |
| Cc1c(O)cc2c(c1O)C(=O)c1ccc(O)c(O)c1C2=O [3-Hydroxymorindone] | -0.105 | 0.0716 |
| O=C1C[C@@H](c2ccc(O)cc2)Oc2cc(O)cc(O)c21 [Naringenin] | -0.176 | -0.025 |
| COc1ccc(-c2oc3cc(O)cc(O)c3c(=O)c2O)cc1 [Kaempferide] | -0.0948 | -0.167 |
| C[C@@H]1C(=O)O[C@H](C)[C@H]1C[C@@H](O)[C@](C)(O)[C@H]1CC[C@@]2(O)C3=CC(=O)[C@@H]4C[C@@H](O)[C@@H](O)C[C@]4(C)[C@H]3CC[C@]12C [Cyasterone] | 0.00995 | 0.0455 |
| COc1cc(-c2cc(=O)c3c(O)c(OC)c(O)cc3o2)ccc1O [Jaceosidin] | -0.028 | -0.105 |
| CCOC(=O)/C=C/c1ccc(O)c(O)c1 [Ethyl Caffeate] | 0.0562 | 0.0777 |
| CC[C@H](CC[C@@H](C)[C@H]1CC[C@H]2[C@@H]3CC=C4C[C@@H](O[C@@H]5O[C@H](CO)[C@@H](O)[C@H](O)[C@H]5O)CC[C@]4(C)[C@H]3CC[C@]12C)C(C)C [Daucosterol] | -0.00976 | 0.0626 |
| COc1ccc2ccc(=O)oc2c1CC=C(C)C [Osthole] | 0.0815 | -0.0645 |
| CC1(C)[C@@H](O[C@H]2O[C@H](C(=O)O)[C@@H](O)[C@H](O)[C@H]2O[C@@H]2O[C@H](C(=O)O)[C@@H](O)[C@H](O)[C@H]2O)CC[C@]2(C)[C@H]3C(=O)C=C4[C@@H]5C[C@@](C)(C(=O)O)CC[C@]5(C)CC[C@@]4(C)[C@]3(C)CC[C@@H]12 [Glycyrrhizic acid] | 0.142 | -0.0143 |
| C[C@@H]1O[C@@H](OC[C@H]2O[C@@H](Oc3cc(O)c4c(c3)O[C@H](c3ccc(O)cc3)CC4=O)[C@H](O)[C@@H](O)[C@@H]2O)[C@H](O)[C@H](O)[C@H]1O [Narirutin] | 0.00886 | -0.053 |

Source: the supplement of paper PMC7380943
